Experiment [1] is described as follows: antimalarial activity against Dd2 strain (AID 2302;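 active means growth inhibition above 50% at the single 2 µM test dose, taken to imply half-maximal potency below 2 µM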;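 further: 0% = DMSO untreated growth and 100% = chloroquine plus artemisinin killed control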). The note with it: P. falciparum Dd2 in RBCs, LDH growth readout, 72 h; at 2 µM; active compounds read high.
The nature of experiment [2]: human hepatoma cell viability loss – ATP luminescence, cytotoxicity control for P. falciparum antimalarial project, primary screen (AID 2303;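 active means inhibition above 50%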;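 further: 0% = DMSO wells and 100% = digitonin-killed cells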). The note with it: HepG2 viability, 24-48 h, at 10 µM, active compounds read high.
In experiment [3] the target is L-lactate dehydrogenase (Plasmodium falciparum (isolate CDC / Honduras)) (UniProt Q27743). Put plainly: PfLDH activity inhibition – cell lysate, 3D7 strain, counter-screen for P. falciparum growth inhibition project (AID 2304).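 Further: 0% = vehicle and 100% = reference inhibitor.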 The note with it: P. falciparum 3D7 crude extract, LDH APAD/NBT absorbance; at 2 µM; active compounds read high. A general note: Counterscreens check selectivity or assay interference.

Experiment [4] can be described thus: inhibition of 3D7 malaria parasite growth – strain 3D7 (AID 2306).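 Further: 0% = DMSO wells and 100% = chloroquine plus artemisinin control wells.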 The note with it: P. falciparum 3D7 erythrocytic growth, LDH absorbance, 72 h; at 2 µM; active compounds read high.
For experiment [5], the target named is Calcium-dependent protein kinase 1 (Plasmodium falciparum (isolate 3D7)) (UniProt P62344). The experiment is described as follows: PfCDPK1 kinase inhibitors, biochemical, TCAMS library (AID 1159585; cut-off not given, nearly all actives have IC50 up to about 0.98 µM;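 further: inhibitors leave more ATP so luminescence rises with inhibition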). As to conditions: recombinant PfCDPK1, Kinase-Glo ATP depletion luminescence. For orientation: In Kinase-Glo more light means more ATP remaining.
Experiment [6] has as its target Plasmodium falciparum protein kinase 6 (PK6, PF3D7_1337100) (UniProt Q8IDW1). Put plainly: PfPK6 kinase inhibitors, biochemical, TCAMS library (AID 1159586). The note with it: recombinant PfPK6, Kinase-Glo ATP depletion luminescence.
Experiment [7] concerns the target Protein kinase 7 (PK7), Plasmodium falciparum 3D7 (PF3D7_0213400) (UniProt Q7YTF7). The experiment is described as follows: inhibition of Plasmodium PK7 catalytic activity – biochemical, TCAMS antimalarial set, Kinase-Glo luminescence (AID 1159587). As to conditions: recombinant PfPK7, Kinase-Glo ATP depletion luminescence.
In experiment [8] the target is Calcium-dependent protein kinase 4 (Plasmodium falciparum (isolate 3D7)) (UniProt Q8IBS5). Put plainly: PfCDPK4 kinase inhibitors, biochemical, TCAMS library (AID 1159588; cut-off not given, nearly all actives have IC50 up to about 0.91 µM). As to conditions: recombinant PfCDPK4, Kinase-Glo ATP depletion luminescence.

Molecules are shown by their SMILES. A number with no mark means an inactive call. For some assays here: Potency and affinity values are given separately. The source made the active and inactive calls. Unless noted, how the calls were made is not given here.

Chain of Protein kinase 7 (PK7), Plasmodium falciparum 3D7 (PF3D7_0213400) (Q7YTF7 1-343): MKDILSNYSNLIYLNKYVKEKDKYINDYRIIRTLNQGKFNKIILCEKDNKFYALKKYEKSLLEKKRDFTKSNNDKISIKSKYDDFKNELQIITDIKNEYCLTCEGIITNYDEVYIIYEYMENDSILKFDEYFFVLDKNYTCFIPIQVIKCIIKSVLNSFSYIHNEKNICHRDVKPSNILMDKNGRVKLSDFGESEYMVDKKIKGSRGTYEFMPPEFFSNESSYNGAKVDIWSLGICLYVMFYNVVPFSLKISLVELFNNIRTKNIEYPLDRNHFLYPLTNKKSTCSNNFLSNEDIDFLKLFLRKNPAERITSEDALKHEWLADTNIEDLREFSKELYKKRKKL
Chain of L-lactate dehydrogenase (Plasmodium falciparum (isolate CDC / Honduras)) (Q27743 whole entry, looked up): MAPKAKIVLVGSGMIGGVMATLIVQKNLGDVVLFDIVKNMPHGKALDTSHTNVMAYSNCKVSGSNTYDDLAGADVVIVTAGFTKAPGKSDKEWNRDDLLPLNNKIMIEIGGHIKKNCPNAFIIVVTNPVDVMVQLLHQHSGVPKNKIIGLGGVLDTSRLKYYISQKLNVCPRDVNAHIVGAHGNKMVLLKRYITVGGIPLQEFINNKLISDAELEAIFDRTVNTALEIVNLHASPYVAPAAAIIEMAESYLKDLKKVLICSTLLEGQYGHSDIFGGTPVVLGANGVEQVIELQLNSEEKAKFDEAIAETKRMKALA
Chain of Calcium-dependent protein kinase 1 (Plasmodium falciparum (isolate 3D7)) (P62344 whole entry, looked up): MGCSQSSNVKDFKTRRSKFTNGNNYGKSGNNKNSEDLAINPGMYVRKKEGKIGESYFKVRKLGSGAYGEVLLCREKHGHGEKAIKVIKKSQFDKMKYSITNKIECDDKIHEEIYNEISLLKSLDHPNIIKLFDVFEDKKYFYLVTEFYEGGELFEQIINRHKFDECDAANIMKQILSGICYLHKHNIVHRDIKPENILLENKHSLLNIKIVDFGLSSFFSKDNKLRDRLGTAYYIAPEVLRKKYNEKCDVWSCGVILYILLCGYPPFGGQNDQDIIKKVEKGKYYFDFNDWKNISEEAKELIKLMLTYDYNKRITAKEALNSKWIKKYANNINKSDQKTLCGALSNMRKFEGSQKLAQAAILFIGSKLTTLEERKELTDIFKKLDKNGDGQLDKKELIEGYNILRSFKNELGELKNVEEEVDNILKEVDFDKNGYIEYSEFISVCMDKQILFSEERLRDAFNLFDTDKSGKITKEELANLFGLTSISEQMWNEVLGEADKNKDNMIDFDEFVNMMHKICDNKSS
Chain of Calcium-dependent protein kinase 4 (Plasmodium falciparum (isolate 3D7)) (Q8IBS5 whole entry, looked up): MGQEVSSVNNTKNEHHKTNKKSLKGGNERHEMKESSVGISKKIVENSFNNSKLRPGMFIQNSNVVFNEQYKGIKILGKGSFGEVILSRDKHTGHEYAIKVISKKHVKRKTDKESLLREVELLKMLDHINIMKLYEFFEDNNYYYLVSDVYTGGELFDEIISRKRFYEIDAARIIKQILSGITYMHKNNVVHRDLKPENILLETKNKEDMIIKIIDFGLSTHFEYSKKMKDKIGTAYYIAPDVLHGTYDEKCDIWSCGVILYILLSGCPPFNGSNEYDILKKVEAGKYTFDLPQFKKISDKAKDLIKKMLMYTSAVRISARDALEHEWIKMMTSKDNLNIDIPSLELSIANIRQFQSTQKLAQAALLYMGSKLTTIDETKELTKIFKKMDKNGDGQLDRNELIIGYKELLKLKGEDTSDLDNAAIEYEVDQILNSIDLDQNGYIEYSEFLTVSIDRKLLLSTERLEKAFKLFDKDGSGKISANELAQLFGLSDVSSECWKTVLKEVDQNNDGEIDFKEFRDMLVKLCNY
Chain of Plasmodium falciparum protein kinase 6 (PK6, PF3D7_1337100) (Q8IDW1 1-305): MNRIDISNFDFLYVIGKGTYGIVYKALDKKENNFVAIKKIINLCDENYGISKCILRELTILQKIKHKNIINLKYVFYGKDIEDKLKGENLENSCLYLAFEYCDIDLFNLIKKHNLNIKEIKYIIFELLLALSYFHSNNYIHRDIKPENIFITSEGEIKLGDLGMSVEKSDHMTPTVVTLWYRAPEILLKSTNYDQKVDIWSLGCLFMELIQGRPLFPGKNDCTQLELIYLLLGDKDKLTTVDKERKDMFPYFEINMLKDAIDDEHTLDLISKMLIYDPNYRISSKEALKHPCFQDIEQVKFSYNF

The term inhibition denotes the relative decrease from the control value, in per cent. As for `Cc1ccccc1Cc1cccc(/N=C(\N)Nc2ccc(Cl)cc2)n1`, the growth inhibition is 56% (active) in experiment [1] and 91% (active) in experiment [4]. Moreover, the inhibition is 48% in experiment [2] and -7% in experiment [3]. Moreover, the outcome in experiment [5], in experiment [6], in experiment [7] and in experiment [8] was inactive.

Take `CC(C)c1ccc(O)cc1Nc1ccnc2ccc(C(F)(F)F)cc12`: the growth inhibition is 90% (active) in experiment [1] and 97% (active) in experiment [4]. Further, the inhibition was 6% in experiment [2] and -6% in experiment [3]. The result in experiment [5], in experiment [6], in experiment [7] and in experiment [8] was inactive.

`CN(CCN1CCC(c2c[nH]c3ccccc23)CC1)c1ccc(-c2nc3cc(Cl)c(Cl)cc3[nH]2)cc1`: the growth inhibition in experiment [1] and in experiment [4] was 101% (active) throughout. The inhibition was 22% in experiment [2] and -1% in experiment [3]. Also, the outcome in experiment [5], in experiment [6], in experiment [7] and in experiment [8] was inactive.

Turning to `CN1CCC[C@H]1COc1ccc(CN2CC[C@H](NC(=O)c3ccc(Cl)c(Cl)c3)C2)cc1Br`, the growth inhibition in experiment [1] was 20%; in experiment [4], 101% (active). The inhibition in experiment [2] is 81% (active); in experiment [3], -1%. The result in experiment [5], in experiment [6], in experiment [7] and in experiment [8] was inactive.

As for `COc1ccc(Cl)cc1N1CCN(CCCNC(=O)c2ccc(-c3nc4ccncc4[nH]3)c(Br)c2)CC1`, the values for the growth inhibition in experiment [1] and in experiment [4] were 15% and 86% (active), respectively. The inhibition in experiment [2] is 5%; in experiment [3], 4%. The outcome in experiment [5], in experiment [6], in experiment [7] and in experiment [8] was inactive.

On to `COc1cccc(Cc2cnc3nc(N)nc(N)c3c2C)c1`, for which the growth inhibition in experiment [1] was 76% (active); in experiment [4], 94% (active). The inhibition in experiment [2] was 57% (active); in experiment [3], 0%. For the same compound, the outcome in experiment [5], in experiment [6], in experiment [7] and in experiment [8] was inactive.

In the case of `O=C(C1CCN(C(c2ccccc2)c2ccc(Cl)c(Cl)c2)CC1)N1CC=CC1` (configuration not stated), the growth inhibition is 84% (active) in experiment [1] and 89% (active) in experiment [4]. In addition, the figures for the inhibition in experiment [2] and in experiment [3] were 1% and 7%, respectively. Further, the outcome in experiment [5], in experiment [6], in experiment [7] and in experiment [8] was inactive.

In the case of `Cc1cccc2[nH]c(-c3ccc(-c4cccc(CN5CCC(C(N)=O)CC5)c4)cc3)nc12`, the growth inhibition was 16% in experiment [1] and 87% (active) in experiment [4]. Moreover, the figures for the inhibition in experiment [2] and in experiment [3] were 9% and 6%, respectively. In addition, the result in experiment [5], in experiment [6], in experiment [7] and in experiment [8] was inactive.

Take `Cc1cnc(NCC2CCCCC2)nc1NCC(=O)Nc1ccccc1`: the growth inhibition in experiment [1] was 51% (active); in experiment [4], 90% (active). The inhibition in experiment [2] is 21%; in experiment [3] it was 0%. Besides, the result in experiment [5], in experiment [6], in experiment [7] and in experiment [8] was inactive.

For the compound `O=C(Nc1cccc(-c2nn3ccccc3c2-c2ccnc(Nc3ccc(Cc4ccncc4)cc3)n2)c1)c1c(F)cccc1F`, the growth inhibition in experiment [1] and in experiment [4] was 97% (active) throughout. The values for the inhibition in experiment [2] and in experiment [3] were 43% and -1%, respectively. For the same compound, the result in experiment [5], in experiment [6], in experiment [7] and in experiment [8] was inactive.

As for `O=C(Nc1ccc(N2CCNCC2)cc1)c1ccn2ncc(-c3cccc(Cl)c3)c2n1`, the results for the growth inhibition in experiment [1] and in experiment [4] were 53% (active) and 96% (active), respectively. Besides, the inhibition in experiment [2] is 79% (active); in experiment [3], -2%. In addition, the outcome in experiment [5], in experiment [6], in experiment [7] and in experiment [8] was inactive.

`CCCCCNc1ccnc2cc(Cl)ccc12`: the growth inhibition in experiment [1] is 99% (active); in experiment [4], 97% (active). The inhibition in experiment [2] was 12%; in experiment [3], -2%. For the same compound, the outcome in experiment [5], in experiment [6], in experiment [7] and in experiment [8] was inactive.

Regarding `CCOC(=O)c1cn(CC)c2cc(N3CCCCC3)c(F)cc2c1=O`, the growth inhibition in experiment [1] was 96% (active); in experiment [4], 97% (active). The inhibition in experiment [2] is 0%; in experiment [3], 2%. Moreover, the result in experiment [5], in experiment [6], in experiment [7] and in experiment [8] was inactive.

For the compound `CC1CCC(C[C@@H](C(=O)N[C@H](C(=O)Nc2nccs2)[C@@H](C)O)[C@H](CCC(F)(F)F)N(O)C=O)CC1` (some centres not stated), the growth inhibition was 94% (active) in experiment [1] and 95% (active) in experiment [4]. Also, the inhibition in experiment [2] is -8%; in experiment [3], 3%. In addition, the result in experiment [5], in experiment [6], in experiment [7] and in experiment [8] was inactive.

As to `CN(C)Cc1c(O)ccc2oc(Cc3ccccc3)cc12`, the results for the growth inhibition in experiment [1] and in experiment [4] were 94% (active) and 99% (active), respectively. Further, the inhibition in experiment [2] and in experiment [3] was 0% each time. Moreover, the outcome in experiment [5], in experiment [6], in experiment [7] and in experiment [8] was inactive.

Turning to `Nc1cc(C(F)(F)F)ccc1Cl`, the growth inhibition was -1% in experiment [1] and 97% (active) in experiment [4]. Moreover, the inhibition in experiment [2] is 8%; in experiment [3], -1%. In addition, the outcome in experiment [5], in experiment [6], in experiment [7] and in experiment [8] was inactive.

With `Cc1ccnc(NC(c2ccc(Cl)c([N+](=O)[O-])c2)c2ccc3cccnc3c2O)c1` (configuration not stated), the values for the growth inhibition in experiment [1] and in experiment [4] were 57% (active) and 89% (active), respectively. Further, the inhibition in experiment [2] was 47%; in experiment [3], 6%. The outcome in experiment [5], in experiment [6], in experiment [7] and in experiment [8] was inactive.

On to `Cc1cc(OCCCNc2nc(NCCc3ccc(O)cc3)nc(N3CCNCC3)n2)c(Cl)c(C)c1Cl`, for which the growth inhibition in experiment [1] was 8%; in experiment [4], 99% (active). Besides, the inhibition in experiment [2] was 54% (active); in experiment [3], 5%. Also, the result in experiment [5], in experiment [6], in experiment [7] and in experiment [8] was inactive.

Turning to `CCOC(=O)c1c(C)n(-c2ccc(Cl)cc2)c2ccc(OC(=O)C=Cc3ccccc3)cc12`, the growth inhibition in experiment [1] was 92% (active); in experiment [4], 99% (active). In addition, the inhibition in experiment [2] was 3%; in experiment [3] it was -2%. For the same compound, the result in experiment [5], in experiment [6], in experiment [7] and in experiment [8] was inactive.

For the origin of these results see PubChem BioAssay.
